TDP1 cell CPT: growth inhibition of DT40 Tdp1-/-;hTDP1 cells with camptothecin (screen for TDP1 inhibitors) | chicken DT40 Tdp1-/-;hTDP1 cells + 20 nM CPT, ATP luminescence, 48 h | Potency, µM (top dose mostly 46.2 µM), for the others: at the top dose activity change, negative = growth inhibition, hits mostly inhibitors | hit rate 12% among 420,000 | AID 686979; further: potency means the concentration at half of the fitted maximal effect; nearly all actives have a fitted effect of over 55% in size
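Chicken DT40 Tdp1-/- cells stably complemented with human TDP1 were seeded at 400 cells/well in medium containing 20 nM camptothecin, exposed to pin-transferred compounds, and grown at 37 °C for at least 48 hr. Viability was read as ATP luminescence.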
IL1B secr inh: blocks inflammasome-driven IL-1 beta release | AID 743279 | THP-1 LPS/ATP IL-1B secretion, AlphaLISA, 16 h; hits give low values | hit rate 4.7% among 360,000 | activity change, % at 57.5 µM; in the data active means activity change below about -50%; inconclusive means mostly about -30% to -49%
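THP-1 cells pretreated 1 hr with compounds (up to 57.5 uM final), then stimulated with LPS (250 ng/mL final) plus ATP (1.25 mM final); secreted IL-1B measured by AlphaLISA after 16 hr, decreased signal indicating inhibition.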
DT40 TDP1 no CPT: qHTS for Inhibitors of human tyrosyl-DNA phosphodiesterase 1 (TDP1): qHTS in cells in absence of CPT. hit rate 15% among 420,000. DT40 Tdp1-/- hTDP1 cells, no CPT, ATP luminescence, 48 h. Potency, µM (series often up to 46.2 µM), inactives show at the highest dose activity change, negative = growth inhibition, hits mostly inhibitors. AID 686978, 2013; further: potency means the concentration at half of the fitted maximal effect; nearly all actives have a fitted effect of over 55% in size
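Readout: luminescence from CellTiter-Glo after 30 min in the dark at RT. Cells: DT40 Tdp1-/- with stable hTDP1, 400/well. Exposure: compounds alone, ≥48 hr, 37 °C.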
Six1-Eya2 blk: Six1/Eya2 interaction inhibition; Q15475+O00167; AID 651725; AlphaScreen GST-Six1/His-Eya2 binding, biochemical; hits give low values; hit rate 0.56% among 360,000; activity change, % (no concentration beside the values); in the data active means activity change below about -65%; inconclusive means mostly about -30% to -63%
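AlphaScreen with GST-Six1 and His-Eya2 (5X mix: 250 nM and 500 nM), glutathione donor and nickel acceptor beads; buffer 50 mM Tris pH 8.0, 300 mM NaCl, 1 mM TCEP; 1 h at 37 C in the dark.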
TDP1 inh: inhibitors of human tyrosyl-DNA phosphodiesterase TDP1; AID 485290; hit rate 0.28% among 350,000; Potency, µM (highest dose often 130 µM), for the others: at the top dose activity change, negative = inhibition, hits mostly inhibitors; recombinant TDP1, AlphaScreen DNA substrate cleavage; further: potency means the concentration at half of the fitted maximal effect; nearly all actives have a fitted effect of over 40% in size
Target sequence (Q9NUW8 whole entry, looked up): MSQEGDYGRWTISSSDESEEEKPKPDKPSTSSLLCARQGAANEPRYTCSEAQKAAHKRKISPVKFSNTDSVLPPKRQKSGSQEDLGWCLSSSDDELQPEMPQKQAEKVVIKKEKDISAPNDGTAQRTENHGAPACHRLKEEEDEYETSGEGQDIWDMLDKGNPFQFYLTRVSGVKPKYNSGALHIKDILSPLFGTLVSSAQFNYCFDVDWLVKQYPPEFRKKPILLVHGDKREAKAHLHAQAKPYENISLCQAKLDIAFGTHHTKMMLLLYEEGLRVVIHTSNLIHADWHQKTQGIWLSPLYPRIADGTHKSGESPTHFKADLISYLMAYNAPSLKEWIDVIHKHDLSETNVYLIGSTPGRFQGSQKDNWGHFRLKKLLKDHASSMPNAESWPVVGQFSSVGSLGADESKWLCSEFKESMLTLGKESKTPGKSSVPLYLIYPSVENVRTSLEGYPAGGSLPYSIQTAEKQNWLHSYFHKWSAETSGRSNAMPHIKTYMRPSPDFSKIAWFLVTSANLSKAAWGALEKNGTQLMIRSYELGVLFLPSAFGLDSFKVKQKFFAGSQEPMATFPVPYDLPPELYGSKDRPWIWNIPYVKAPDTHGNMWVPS
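E. coli-derived human Tdp1, 1 nM final. Cpd preinc 15 min RT; substrate 15 nM final, 5 min RT; AS bead mix 10 ug/ml final, 10 min RT. Signal loss = tyrosine-FITC cleavage. No-enzyme wells = max signal.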
CtBP-E1A inh: CtBP/E1A binding inhibition; AlphaScreen GST-E1A/His-CtBP binding, 1536-well; hits give low values; activity change, % (no concentration beside the values); hit rate 0.49% among 340,000; in the data active means activity change below about -65%; inconclusive means mostly about -30% to -63%
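Protein mix (5X: 125 nM each GST-E1A, His-CtBP) was incubated with pinned compound 2 h at 37 deg C in dark, in 50 mM Tris pH 8.0 buffer with 300 mM NaCl. Glutathione donor and nickel acceptor beads followed; AlphaScreen signal read after 1 h.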
The depositor's hits bear a star; i = inactive; u = inconclusive; x = no result shown; [ ] = dose if it differs, or a comment. Most compounds without a hit are left out; they make up all but 18% or so of the library. Unless noted, the call rests on the fitted dose curve; in most records, active means well fitted curve in the direction sought with a large enough effect; inconclusive means small, poorly fitted or top-dose-only effect, or another doubt; inactive means no such curve, though single readings can be large; an effect the other way counts as inactive or inconclusive. On the % scale 0 is the no-effect control and ±100 the full control effect.

SMILES | TDP1 cell CPT | IL1B secr inh | DT40 TDP1 no CPT | Six1-Eya2 blk | TDP1 inh | CtBP-E1A inh
CC1=C(C(=O)Nc2ccc(C)cc2C)C(c2ccc(C(=O)O)cc2)n2nc(SCc3ccccc3)nc2N1 (stereo unspecified) | -3% | x | -3% | x | -3% | x
CCC(=O)N1CCCC(C(=O)c2ccc(-c3ccccc3)cc2)C1 (stereo unspecified) | u | -68* | u | 4 | 1% | -12
Cc1ccc(NC(=O)CCCN2C(=O)COc3ccc(C)cc32)c(C)c1 | u | x | 12µM* | x | 8% | x
COc1ccc(OCCOC(=O)c2cc(S(=O)(=O)N3CCOCC3)c(Cl)cc2Cl)cc1 | u | -94* | u | 1 | x | 0
COc1ccccc1C(=O)NCC1CCN(c2ccc(S(=O)(=O)N3CCOCC3)cc2)CC1 | 21µM* | -3 | 23µM* | -2 | 6% | 8
O=C(Nc1nnc([C@@H]2C[C@H](O)[C@@H](CO)O2)s1)NC(c1ccccc1)c1ccccc1 | u | 10 | u | 1 | x | -26
Cc1c(NC(=O)C(C)SC(=S)N2CCCC2)c(=O)n(-c2ccccc2)n1C (stereo unspecified) | -21% | 27 | 2% | 0 | 1% | 5
COc1ccccc1CNC(=O)COc1ccccc1C(=O)c1cnn(-c2ccccc2)c1 | 23µM* | -7 | u | -7 | 0% | -7
CCN(Cc1nc(-c2ccccc2)no1)C(=O)c1ccc2c(c1)OCO2 | 1% | 27 | -19% | 0 | 5% | 1
COc1cccc(C(=O)Nn2c(-c3cccs3)nc3ccccc3c2=O)c1OC | -20% | 25 | u | -4 | -3% | -5
O=C1NC(=O)N(C2CCCCC2)CC1Br (stereo unspecified) | u | -1 | u | 11 | x | 5
COc1ccc(OC)c(Nc2nc(-c3c(C)nc4ncccn34)cs2)c1 | u | -15 | u | u | x | -82*
CCCCC(CC)CNC(=O)c1ccc2c(=O)n(Cc3ccc(OC)cc3)c(=O)[nH]c2c1 (stereo unspecified) | 21µM* | x | u | x | 6% | x
COc1ccc(-c2csc(NC(=O)c3ccc(OCC(=O)N4CCOCC4)c(OC)c3)n2)cc1OC | 16µM* | -94* | 15µM* | -21 | -1% | -15
CCN(CC)S(=O)(=O)c1cccc(C(=O)N/N=C(\C)c2cccs2)c1 | -17% | -14 | -25% | 1 | 8% | -17
Cc1cc(C)c(C)c(S(=O)(=O)N2CCC(C(=O)N3CC(C)CC(C)C3)CC2)c1C (stereo unspecified) | 18µM* | -75* | 26µM* | 8 | -8%[0.505 µM] | -22
Cc1c(C(=O)Nc2ccccc2F)cnn1-c1ccccc1 | u | 0 | u | 1 | 4% | -9
CC(C)n1c(SCC(=O)N2c3ccccc3Sc3ccccc32)nc2c1c(=O)n(C)c(=O)n2C | 21µM* | -28 | 16µM* | 4 | 1% | 18
Cc1cccc(/C=N/NC(=O)c2cccc(Cl)c2)n1 | u | -21 | 16µM* | u | x | u
COc1ccc(C2(CNC(=O)c3cc(OC)c(OC)c(OC)c3)CCCC2)cc1OC | u | -2 | u | -10 | x | -2
CCCCNC(=O)N1CCN(C(=O)C2CCCO2)CC1 (stereo unspecified) | -9% | 19 | u | 6 | 3% | 0
COc1ccc(S(=O)(=O)N(CC(=O)NCc2ccncc2)Cc2ccccc2)cc1 | u | 11 | 12µM* | 9 | x | 1
CSCCC(c1nc2ccccc2[nH]1)n1c(C)nc2ccccc21 (stereo unspecified) | 1% | 9 | -5% | 1 | x | -3
COCCCC1CCN(C(=O)CCc2nnc(CCCCc3ccccc3)o2)CC1 | u | 6 | 15µM* | 7 | -1% | x
Cc1ccc(NC(=O)C2CCN(C(=O)c3cnn(-c4ccccc4)c3-n3cccc3)CC2)cc1C | 18µM* | x | u | x | 3% | x
SMILES | TDP1 cell CPT | IL1B secr inh | DT40 TDP1 no CPT | Six1-Eya2 blk | TDP1 inh | CtBP-E1A inh
Cc1ccc(S(=O)(=O)N2CCN(Cc3ccco3)CC2)cc1C | -1% | 7 | 13% | 0 | 2%[56.1 µM] | -2
CN1CCN(c2ccc(CNC(=O)c3cccc4c(-c5ccc(F)c(F)c5)coc34)cc2)CC1 | u | -11 | u | u | x | u
CC(NC(=O)c1cn(C)c2ccc(S(=O)(=O)N3CCCC3)cc2c1=O)c1ccccc1 (stereo unspecified) | u | -8 | -11% | 4 | 1% | -11
CCOC(=O)/C(C#N)=C/c1c[nH]c2ccccc12 | -27% | 4 | -13% | -14 | 8% | -4
COc1cc(NC(=O)N2CCSc3ccccc32)cc(OC)c1OC | u | x | u | x | 9% | x
COc1cccc(CN2CCC2(C)C(=O)Nc2cccc(NS(C)(=O)=O)c2)c1OC (stereo unspecified) | 18µM* | -5 | 23µM* | -12 | x | -2
O=C(C1COc2ccccc2O1)N1CCN(c2nc3ccccc3s2)CC1 (stereo unspecified) | u | i | u | -10 | 4% | 4
CCOCCOC(=O)COC(=O)c1ccccc1NC(=O)c1ccccc1 | 3% | 20 | 9% | 14 | 5% | 18
Cc1ccc(NCCCn2cnc(C(=O)Nc3ccc(C)c(C)c3)n2)cc1C | -26% | -6 | -25% | -6 | x | -5
CC(C)CNc1nnnc2c1sc1nc(N3CCOCC3)c3c(c12)CC(C)(C)SC3 | 29µM* | -4 | u | -9 | 6% | 5
Cc1ccc(F)c(S(=O)(=O)NC(=O)C2(C)CCN2C(=O)Cc2ccccc2Cl)c1 (stereo unspecified) | 3% | -22 | 1% | 9 | x | -3
O=C(Nc1cc(Cl)ccc1-n1cncn1)c1cccc(S(=O)(=O)N2CCOCC2)c1 | -2% | 8 | 3% | 2 | -2%[56.1 µM] | -10
CCCCOCc1cc(CN2CCN(c3cccc(Cl)c3)CC2)c(O)c2ncccc12 | 16µM* | x | 3.3µM* | x | 10% | x
Cc1cc(C)n2c(NC3CCCCC3)c(-c3cccnc3)nc2n1 | u | -6 | 16µM* | 7 | x | -9
CCn1c(C)cc(O)c(C(=O)Nc2cccc(Cl)c2)c1=O | u | 0 | 3.7µM* | 13 | -9% | x
CCCN(CC(=O)Nc1ccccc1C)C(=O)CCCOc1ccc(Br)cc1 | u | 4 | 18µM* | 1 | -3% | x
CCc1nnc(NC(=O)CSC(=S)N2CCOCC2)s1 | -5% | 0 | 19% | 10 | 1% | 10
OC(c1ccccc1)c1ncc(-c2cccc(C(F)(F)F)c2)[nH]1 (stereo unspecified) | u | 3 | u | -3 | x | -8

Screening data: PubChem BioAssay, National Center for Advancing Translational Sciences (NCATS)
